# Test results published in PubChem BioAssay (NCATS).
# Where “and” joins values, the source holds several entries; their conditions need not be identical. Identical values can stand only once. Records with an inconclusive call do not appear. Entries that show only a call come without a potency. A structure can be active in one record and inactive in another. Calls of active or inactive are those of the source. Unless noted, calls follow the shape of the dose curve; as a rule, active = well fitted curve in the direction sought with a large enough effect; inconclusive = small, poorly fitted or top-dose-only effect, or another doubt; inactive = no such curve, though single readings can be large; an effect the other way counts as inactive or inconclusive.
# Assays:
# [1] = High-throughput drug toxicity screening in the BPDCN cell line Gen2.2 (AID 1224824; call rule not given here;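 also: cells exposed to compounds for 48 h before reading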); conditions: Gen2.2 BPDCN cells; at 45.8 µM (top of the series) unless noted
# Procedure, shortened: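 CellTiter-Glo luminescence read after 48 h compound exposure at 37 C defines viability; percent activity set with DMSO as 100% and bortezomib (9.2 uM final) as 0%. 500 exponentially growing cells per well, RPMI plus 10% FBS.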
# [2] = High-throughput drug toxicity screening in the BPDCN cell line Cal-1 (AID 1224825; call rule not given here); conditions: Cal-1 BPDCN cell viability, qHTS; at 45.8 µM (top of the series) unless noted
# Procedure, shortened: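 Cal-1 cells, 500 per well in phenol-red-free RPMI with 10% FBS, exposed to compounds for 48 hours at 37C, 5% CO2. Viability read by CellTiter-Glo luminescence; percent activity normalized to DMSO (100%) and 9.2 uM bortezomib final (0%).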
# [3] = qHTS assay for measurement of the activity of small molecule inhibitors on Zika virus induced Caspase-3 activity in human iPSC derived neural progenitor cells (hNPCs) (AID 1224857); also: nearly all actives have a fitted effect of over 65% in size; also: potency is read from the fitted curve at half-maximal effect
# Procedure, shortened: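 Percent inhibition of virus-induced caspase-3/7 luminescence (Caspase-Glo), scaled between uninfected cells and Zika-infected cells. hNPCs received compound 1 hr before ZIKV at 2 FFU/cell, with 6 hours infection at 37 C.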
# [4] = qHTS assay for measurement of the activity of small molecule inhibitors on Zika virus induced Caspase-3 activity in human astrocytoma cells (AID 1224859); also: potency is read from the fitted curve at half-maximal effect
# Procedure, shortened: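 Luminescent caspase-3/7 read-out (30 min reagent, room temperature) in human SNB-19 cells infected 6 h with ZIKV (2 FFU/cell) after 1 h compound pre-incubation; Data were normalised to uninfected and infected wells.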
# [5] = qHTS Screen of the MIPE 4.0 Collection Against Ewings Sarcoma (RDES) (AID 1259252); also: nearly all actives have a fitted effect of over 35% in size; also: potency is read from the fitted curve at half-maximal effect
# Procedure, shortened: (§1)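 Dose series incubated 48 h with cells in RPMI plus 5% FBS, glutamine and penicillin/streptomycin; cell viability then quantified via CellTiter-Glo.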
# [6] = qHTS Screen of the MIPE 4.0 Collection Against Ewings Sarcoma (EW8) (AID 1259255); also: nearly all actives have a fitted effect of over 35% in size; also: potency is read from the fitted curve at half-maximal effect
# Procedure, shortened: as §1
# [7] = Identifying Small Molecule Inhibitors of Pancreatic Cancer Stem Cells (SN12C, Adherent) (AID 1259358);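 also: cell survival measured after 48 h of compound exposure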; also: potency is read from the fitted curve at half-maximal effect
# Procedure, shortened: (§2)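 Endpoint: ATP-based luminescence, 48 h drug exposure. Bortezomib at 9.2 uM final as full-kill control; DMSO vehicle as negative control; activity normalized between vehicle and cell-free wells.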
# [8] = P-glycoprotein substrates identified in KB-8-5-11 adenocarcinoma cell line, qHTS therapeutic library screen (AID 1346987); also: nearly all actives have a fitted effect of over 65% in size; also: potency is read from the fitted curve at half-maximal effect
# Procedure, shortened: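 KB-8-5-11: colchicine-selected sub-line of KB-3-1 over-expressing P-gp; assay medium lacked colchicine. 72 h drug exposure at 37 degree C, CellTiter-Glo.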
# [9] = qHTS Screen of the MIPE 4.0 Collection Against Ewings Sarcoma (TC32) (AID 1259256); also: nearly all actives have a fitted effect of over 45% in size; also: potency is read from the fitted curve at half-maximal effect
# Procedure, shortened: as §1
# [10] = Identifying Small Molecule Inhibitors of Pancreatic Cancer Stem Cells (SN12C, Spheroid) (AID 1259360); conditions: Potency: SN12C spheroid viability; also: potency is read from the fitted curve at half-maximal effect
# Procedure, shortened: (§3)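 Spheroids grown 14 days in stem cell media on nonadherent hydrogel before screening; cells attached 4 h, then compound exposure 48 h at 37C, 5% CO2. CellTiter-Glo luminescence normalized to DMSO (no inhibition) and no-cell wells (full inhibition).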
# [11] = P-glycoprotein substrates identified in KB-3-1 adenocarcinoma cell line, qHTS therapeutic library screen (AID 1346986); also: nearly all actives have a fitted effect of over 60% in size;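 also: potency is read from the fitted curve at half-maximal effect; potency is for cytotoxicity meaning loss of cell viability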
# Procedure, shortened: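 Compounds were tested in dose-response against KB-3-1 and KB-8-5-11 cells at 37 degree C for 72 h, and viability was measured by luminescence. AC50 values came from curve fitting with class-based activity calls.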
# [12] = Identifying Small Molecule Inhibitors of Pancreatic Cancer Stem Cells (Panc1, Spheroid) (AID 1259359);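 also: potency is read from the fitted curve at half-maximal effect; compound exposure lasted 48 h before reading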
# Procedure, shortened: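 After a 4 h attachment period, compounds were pinned into wells and cultures held 48 h under standard incubator conditions. Viability was then measured as CellTiter-Glo luminescence following 10 min at room temperature.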
# [13] = qHTS assay to identify small molecule inhibitors of chordoma cells - UCH-1 (AID 1259355); also: nearly all actives have a fitted effect of over 55% in size
# Procedure, shortened: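 Cells (800/well) were seeded and left overnight at 37 C, 5% CO2, then treated with drugs at 15 concentrations plus a combination mix of auranofin, camptothecin, doxorubicin, rubitecan and topotecan. Viability after 48hr was read by CellTiter-Glo luminescence.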
# [14] = qHTS assay to identify small molecule inhibitors of chordoma cells - UCH-2 (AID 1259356)
# [15] = Identifying Small Molecule Inhibitors of Pancreatic Cancer Stem Cells (Panc1, Adherent) (AID 1259362); conditions: Potency: viability;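 also: compound exposure lasted 48 h before the viability read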
# Procedure, shortened: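 Luminescent ATP readout (CellTiter-Glo) quantifies surviving cells after a 48 h drug incubation. Normalization uses DMSO wells as no inhibition and media-only wells as full inhibition; bortezomib served as positive control.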
# [16] = qHTS Screen of the MIPE 4.0 Collection Against Ewings Sarcoma (TC71) (AID 1259253); also: nearly all actives have a fitted effect of over 40% in size; also: potency is read from the fitted curve at half-maximal effect
# Procedure, shortened: as §1
# [17] = Identifying Small Molecule Inhibitors of Pancreatic Cancer Stem Cells (A2780, Spheroid) (AID 1259357); conditions: Potency: A2780 spheroid viability; also: potency is read from the fitted curve at half-maximal effect;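 also: spheroids pre-formed over 14 days in stem cell medium on hydrogel; compound exposure lasted 48 h before the ATP luminescence read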
# Procedure, shortened: as §3
# [18] = Identifying Small Molecule Inhibitors of Pancreatic Cancer Stem Cells (A278, Adherent) (AID 1259361); also: nearly all actives have a fitted effect of over 35% in size
# Procedure, shortened: as §2
# [19] = Natriuretic polypeptide receptor (hNpr1) antagonism - Pilot counterscreen GloSensor control cell line (AID 1347045; calls by dose curve)
# Procedure, shortened: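 HEK293 cells carrying the GloSensor cGMP sensor (GIP/pGS-40F) were loaded with 2% GloSensor reagent for 2 h, exposed to compounds for 30 min, and then stimulated with 50 uM sodium nitroprusside for 20 min at room temperature.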
smiles,measurement,setting,value
Cc1ccc(NC(=O)c2cccc(C(C)(C)C#N)c2)cc1Nc1ccc2ncn(C)c(=O)c2c1,"cell viability, % of control (lower = more cytotoxic)",[1],8.79%
same,viability (% of control),[2],14%
same,Potency,[3],inactive
same,Potency,[4],inactive
same,Potency,[5],14.8 µM (active)
same,Potency,[6],14.8 µM (active)
same,Potency,[7],7.43 µM (active)
same,Potency,[8],16.6 µM (active)
O=C(O)[C@@H](c1ccc(OCc2ccc3ccccc3n2)cc1)C1CCCC1,"cell viability, % of control (lower = more cytotoxic)",[1],125%
same,Potency,[3],16.6 µM (active)
same,Potency,[4],13.2 µM (active)
same,Potency,[5],inactive
same,Potency,[6],inactive
same,Potency,[9],inactive
same,Potency,[7],inactive
same,Potency,[10],inactive
same,Potency,[8],inactive
CCCn1c(=O)c2[nH]c(C34CC5CC3C[C@@H](C5)C4)nc2n(CCC)c1=O,"cell viability, % of control (lower = more cytotoxic)",[1],214%
same,viability (% of control),[2],125%
same,Potency,[3],inactive
same,Potency,[4],inactive
same,Potency,[7],inactive
same,Potency,[10],inactive
same,Potency,[8],inactive
CC(C=CC1=C(C)CCCC1(C)C)=CC=CC(C)=CC(=O)O,"cell viability, % of control (lower = more cytotoxic)",[1],49.1% and 83.4%
same,viability (% of control),[2],39.4% and 7.95%
same,Potency,[3],inactive
same,Potency,[4],inactive
same,Potency,[5],23.5 µM (active)
same,Potency,[6],20.9 µM (active) and 9.35 µM (active)
same,Potency,[9],20.9 µM (active) and 3.72 µM (active)
same,Potency,[11],inactive
same,Potency,[8],inactive
COc1ccc(-c2ccc3c(N4CCOCC4)nc(N4C[C@@H](C)O[C@@H](C)C4)nc3n2)cc1CO,"cell viability, % of control (lower = more cytotoxic)",[1],19.2%
same,Potency,[3],inactive
same,Potency,[4],inactive
same,Potency,[5],0.526 µM (active)
same,Potency,[6],0.662 µM (active)
same,Potency,[9],0.59 µM (active)
same,Potency,[7],0.235 µM (active)
same,Potency,[12],1.05 µM (active)
same,Potency,[10],0.372 µM (active)
same,Potency,[8],0.296 µM (active)
CN1CCN(CCCN2c3ccccc3Sc3ccc(C(F)(F)F)cc32)CC1,"cell viability, % of control (lower = more cytotoxic)",[1],55.3%
same,Potency,[3],inactive
same,Potency,[4],inactive
same,Potency,[5],10.5 µM (active)
same,Potency,[6],23.5 µM (active)
same,Potency,[9],14.8 µM (active)
same,Potency,[13],inactive
same,outcome,[14],inactive
same,Potency,[11],inactive
same,Potency,[8],inactive
COc1cccc2cc(-c3nc(C4CCC(C(=O)O)CC4)n4ncnc(N)c34)[nH]c12 (stereo not drawn),"cell viability, % of control (lower = more cytotoxic)",[1],5.49%
same,viability (% of control),[2],21%
same,Potency,[3],inactive
same,Potency,[4],inactive
same,Potency,[5],0.833 µM (active)
same,Potency,[6],0.526 µM (active)
same,Potency,[9],0.526 µM (active)
same,Potency,[7],0.833 µM (active)
same,Potency,[10],0.372 µM (active)
same,Potency,[15],inactive
same,Potency,[11],1.3 µM (active)
same,Potency,[8],296 nM (active) and 1.46 µM (active) and 1.3 µM (active)
CCC(C)n1ncn(-c2ccc(N3CCN(c4ccc(OC[C@H]5CO[C@](Cn6cncn6)(c6ccc(Cl)cc6Cl)O5)cc4)CC3)cc2)c1=O (stereo partly drawn),"cell viability, % of control (lower = more cytotoxic)",[1],92.6%
same,viability (% of control),[2],93.9%
same,Potency,[3],inactive
same,Potency,[4],inactive
same,Potency,[16],inactive
same,Potency,[6],inactive
same,Potency,[9],inactive
same,outcome,[14],inactive
same,Potency,[17],4.69 µM (active)
same,Potency,[7],inactive
same,IC50 (viability decrease),[18],5.9 µM (active)
same,Potency,[15],inactive
same,Potency,[8],inactive
O=C(Nc1ccc(F)c(C(F)(F)F)c1)Nc1nnc(-c2ccncc2)s1,"cell viability, % of control (lower = more cytotoxic)",[1],131%
same,viability (% of control),[2],101%
same,Potency,[3],inactive
same,Potency,[4],inactive
same,Potency,[7],inactive
same,IC50 (viability decrease),[18],14.8 µM (active)
same,Potency,[8],inactive
Cc1cc(Nc2nc(N[C@@H](C)c3ncc(F)cn3)ncc2Cl)n[nH]1,"cell viability, % of control (lower = more cytotoxic)",[1],151%
same,viability (% of control),[2],4.1%
same,Potency,[3],inactive
same,Potency,[4],inactive
same,Potency,[5],6.62 µM (active)
same,Potency,[6],26.4 µM (active)
same,Potency,[9],16.6 µM (active)
same,Potency,[7],inactive
same,Potency,[10],inactive
same,IC50 (viability decrease),[18],inactive
same,Potency,[8],16.6 µM (active) and 1.03 µM (active)
NC(=O)c1ccc(-c2nc(-c3ccc4c(c3)OCCO4)c(-c3ccccn3)[nH]2)cc1,"cell viability, % of control (lower = more cytotoxic)",[1],607%
same,viability (% of control),[2],102%
same,Potency,[3],inactive
same,Potency,[4],inactive
same,Potency,[16],23.5 µM (active)
same,Potency,[7],inactive
same,Potency,[8],inactive
Cn1cnc([N+](=O)[O-])c1Sc1ncnc2nc[nH]c12,"cell viability, % of control (lower = more cytotoxic)",[1],16.2%
same,Potency,[3],inactive
same,Potency,[4],inactive
same,Potency,[5],2.64 µM (active)
same,Potency,[16],1.18 µM (active)
same,Potency,[6],4.69 µM (active)
same,Potency,[9],3.32 µM (active)
same,Potency,[13],inactive
same,outcome,[14],inactive
same,Potency,[8],4.61 µM (active) and 2 µM (active) and 833 nM (active)
same,outcome,[19],inactive
COc1cc(Oc2ccnc3cc(OC)c(OC)cc23)ccc1NC(=O)NC(C)c1nccs1 (stereo not drawn),"cell viability, % of control (lower = more cytotoxic)",[1],98.9%
same,viability (% of control),[2],32.2%
same,Potency,[3],inactive
same,Potency,[4],inactive
same,Potency,[8],inactive
COc1ccc([C@@H]2CC(=O)c3c(O)cc(O[C@@H]4O[C@H](CO[C@@H]5O[C@@H](C)[C@H](O)[C@@H](O)[C@@H]5O)[C@@H](O)[C@H](O)[C@@H]4O)cc3O2)cc1O,"cell viability, % of control (lower = more cytotoxic)",[1],52.6% and 176%
same,Potency,[3],inactive
same,Potency,[4],inactive
same,Potency,[6],inactive
same,Potency,[9],inactive and 23.5 µM (active)
same,Potency,[11],inactive
same,Potency,[8],inactive
CC1(C)Cc2c(-c3ccccc3)c(-c3ccc(Cl)cc3)c(CC(=O)O)n2C1,viability (% of control),[2],78.3%
same,Potency,[3],inactive
same,Potency,[4],inactive
same,Potency,[16],16.6 µM (active)
same,Potency,[7],inactive
same,Potency,[10],inactive
CCCCCCCc1ccc(CCc2cccc(O)c2C(=O)O)cc1,Potency,[3],inactive
same,Potency,[4],inactive
same,Potency,[5],18.7 µM (active)
same,Potency,[16],16.6 µM (active)
same,Potency,[17],inactive
same,Potency,[7],inactive
same,Potency,[15],inactive
CCC(C)N(C)C(=O)c1cc2ccccc2c(-c2ccccc2Cl)n1 (stereo not drawn),"cell viability, % of control (lower = more cytotoxic)",[1],95%
same,Potency,[3],inactive
same,Potency,[4],inactive
same,Potency,[16],23.5 µM (active)
same,Potency,[6],inactive
same,Potency,[7],inactive
same,Potency,[10],inactive
same,IC50 (viability decrease),[18],inactive
same,Potency,[15],inactive
same,outcome,[19],inactive
CN[C@@H](C)C(=O)N[C@H]1CCCC[C@H]2CC[C@@H](C(=O)N[C@@H](c3ccccc3)c3cn(CCCCc4ccc(CCCCn5cc([C@@H](NC(=O)[C@@H]6CC[C@@H]7CCCC[C@H](NC(=O)[C@H](C)NC)C(=O)N76)c6ccccc6)nn5)cc4)nn3)N2C1=O,viability (% of control),[2],1.94%
same,Potency,[3],inactive
same,Potency,[4],inactive
same,Potency,[6],26.4 µM (active)
same,Potency,[9],18.7 µM (active)
same,Potency,[17],inactive
same,Potency,[7],inactive
same,Potency,[10],inactive
same,Potency,[8],inactive
